From PubChem
A selection: hits, their analogues and other compounds. The true share with any hit is near 2.6%.
Platelet DG rel = platelet dense granule release activity | human platelet-rich plasma, SFLLRN dense granule ATP release, luminescence | inhibition, %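 (compounds screened at 7.5 µM in platelet-rich plasma)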 | actives 0.22% (n = 300,000) | AID 1663;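 active = mean replicate score, as percent of positive control, at or above 50; inconclusive = mean below 50 but at least one replicate at or above 50; inactive = mean and every replicate below 50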
Granule exo inh = blocks lytic granule exocytosis; inhibition, % at 10 µM; actives 0.66% (n = 360,000); TALL-104 LAMP-1 surface exposure, flow cytometry; cells stimulated with thapsigargin and PMA;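 active = inhibition above about 55%, limit read from the data; inconclusive = no clear call, values can overlap the other calls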
Rce1 inhib = blocks yeast Ras-converting enzyme; yeast membranes, quenched prenylated peptide cleavage fluorescence; AID 2563; Q03530; calls only; actives 0.27% (n = 290,000);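 active = fall in fluorescence gain of 50% or more versus controls, with final raw signal at or below 3038400; inconclusive = same 50% fall but final raw signal above 3038400; inactive = fall in fluorescence gain under 50%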
PfM18AAP inh = blocks P. falciparum M18 aspartyl aminopeptidase; recombinant PfM18AAP, H-Glu-NHMec fluorogenic cleavage; inhibition, % at 7.35 µM; actives 1.2% (n = 290,000); AID 1822;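 active = inhibition above the campaign mean inhibition over all tested compounds plus 3 SD, cut at about 28% in these data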
ABHD5-PLIN5 inh = inhibitors of human ABHD5-perilipin-5 interaction; Q00G26+Q8WTS1; Split G. princeps luciferase complementation, luminescence, 4 h; inhibition, % at 4 µM; actives 0.78% (n = 360,000); AID 602281;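 active = inhibition above the mean inhibition across every tested compound plus 3 SD, cut at about 22% in these data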
Target sequence (Q00G26 whole entry, looked up): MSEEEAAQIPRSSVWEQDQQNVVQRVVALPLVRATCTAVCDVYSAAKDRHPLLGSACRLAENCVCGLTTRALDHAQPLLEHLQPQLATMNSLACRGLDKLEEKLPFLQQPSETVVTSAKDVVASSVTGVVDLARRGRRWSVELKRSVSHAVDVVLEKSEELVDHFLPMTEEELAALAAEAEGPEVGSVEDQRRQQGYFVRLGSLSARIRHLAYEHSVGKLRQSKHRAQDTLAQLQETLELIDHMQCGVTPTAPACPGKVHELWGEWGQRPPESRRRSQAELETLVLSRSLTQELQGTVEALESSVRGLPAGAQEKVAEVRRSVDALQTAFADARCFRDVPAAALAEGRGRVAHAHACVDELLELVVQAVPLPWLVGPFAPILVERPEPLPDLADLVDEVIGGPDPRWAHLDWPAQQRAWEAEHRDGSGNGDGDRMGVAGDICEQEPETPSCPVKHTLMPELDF
Target sequence (Q8WTS1 whole entry, looked up): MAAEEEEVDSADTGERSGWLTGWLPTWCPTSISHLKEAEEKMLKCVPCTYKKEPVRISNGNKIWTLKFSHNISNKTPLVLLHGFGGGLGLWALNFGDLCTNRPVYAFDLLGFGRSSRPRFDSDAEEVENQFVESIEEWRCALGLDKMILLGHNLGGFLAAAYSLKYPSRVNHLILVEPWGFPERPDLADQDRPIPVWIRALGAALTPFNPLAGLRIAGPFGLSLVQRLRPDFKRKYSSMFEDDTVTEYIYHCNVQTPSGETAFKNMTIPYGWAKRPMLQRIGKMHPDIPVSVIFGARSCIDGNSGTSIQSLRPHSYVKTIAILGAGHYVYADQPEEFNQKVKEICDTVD
A number is an active result; . = inactive; ? = inconclusive; / = no result shown; + = active, no number; ! = repeats disagree.

SMILES | Platelet DG rel | Granule exo inh | Rce1 inhib | PfM18AAP inh | ABHD5-PLIN5 inh
Cn1cc(CN(CCO)Cc2cccs2)c(-c2cccc(Cl)c2)n1 | 58 | . | . | . | .
Cc1ccc(S(=O)(=O)Oc2ccccc2N2C(=O)C3CC=CCC3C2=O)cc1 (configuration not stated) | . | . | . | . | .
Cc1nn(CCC(N)=O)c2nc(-c3cccs3)cc(C(F)(F)F)c12 | . | . | . | . | .
Cc1ccc(S(=O)(=O)N(C)c2ccc3ccccc3c2)cc1 | . | . | . | . | .
COc1ccc(N2CCN(c3ncnc4scc(-c5ccc(F)cc5)c34)CC2)cc1 | . | . | . | . | .
COc1cccc(-n2c(Cn3nc(C(F)F)cc3C(F)F)n[nH]c2=S)c1 | . | . | . | . | .
O=C1C(Br)=C(c2ccccc2)C(c2ccccc2)=C1c1ccccc1 | / | 106 | / | / | .
Cc1nn(CCC(=O)O)c2nc(-c3cccnc3)cc(C(F)(F)F)c12 | . | . | + | . | .
O=C(O)CSC(=S)N1CCCC1 | . | . | . | . | .
COc1cccc(NC(=S)Nc2ccc(O)cc2)c1 | . | . | . | 35.1 | .
COc1ccc(N/C=C/C(=O)c2ccc(OC)c(OC)c2)cc1 | . | . | / | . | .
O=c1cnnc(N/N=C/c2c[nH]c3ccccc23)[nH]1 | . | . | . | 28.5 | .
O=C(c1cc(-c2ccncc2)nc2ccccc12)N1CCN(c2ccccn2)CC1 | . | . | . | . | .
Cc1cccc(C(=O)NC(=S)NNC(=O)COc2c(C)cccc2C)c1 | . | . | . | 30 | .
CCc1ccccc1-n1cnc2cc(C(=O)O)ccc21 | . | . | . | . | .
CCOc1ccccc1C(=O)Nc1c[nH]c(=O)[nH]c1=O | 88.1 | . | . | . | .
Cc1sc(/N=C/c2ccccc2O)c(C#N)c1C | . | / | . | 36 | /
Cc1ccc(-c2c(NC(=O)C(C)C)n(C)c3ccccc3c2=O)cc1 | . | . | . | . | .
NC(Cc1ccccc1)c1csc(Nc2ccc(C(=O)c3ccccc3)cc2)n1 (configuration not stated) | / | . | / | / | .
Nc1ncnc2c1ncn2[C@@H]1O[C@H](CO)[C@@H](O)[C@H]1O | 80.9 | . | . | . | .
OCC1OC(n2cnc3c(NCCc4ccccc4)ncnc32)C(O)C1O (configuration not stated) | 70.0 | . | . | / | .
COc1ccc(C(=O)O/N=C(/c2ccccc2)c2ccncc2)cc1 | . | . | . | . | .
COc1ccccc1C(=O)Nc1c2c(nn1-c1ccc(Cl)cc1)CS(=O)(=O)C2 | . | . | . | . | .
CC1OC2CC(=O)OC2C2=C1C(=O)c1c(O)cccc1C2=O (configuration not stated) | / | 85.7 | / | / | 101.4
COc1ccc(OC)c(C2CC(c3c(-c4ccccc4)c4cc(Cl)ccc4[nH]c3=O)=NN2S(C)(=O)=O)c1 (configuration not stated) | . | . | . | . | .
SMILES | Platelet DG rel | Granule exo inh | Rce1 inhib | PfM18AAP inh | ABHD5-PLIN5 inh
CN(C)c1ccc(N/C=C/C(=O)c2ccccc2)cc1 | 88 | . | . | . | .
COc1cccc(OC)c1OCCN(C)C | . | . | . | 31 | .
CCc1nnc(NS(=O)(=O)c2ccc(NC(=O)c3ccco3)cc2)s1 | . | . | . | . | .
C=CCOc1ccc(-c2n[nH]c(=S)o2)cc1 | / | . | + | . | .
CCOC(=O)c1cc2c(=Cc3ccc(N(C)C)cc3)c3ccccc3n2[n+]1C | / | 67 | / | / | .
c1cc2c(cc1C1=NNC(=NC3CC3)SC1)OCCO2 | 74.7 | . | . | 30.8 | .
O=C(CSC1=NS(=O)(=O)c2ccccc2N1)Nc1ccc(F)cc1 | . | . | . | / | .
OC(COCc1ccccc1)CN1CCc2ccccc2C1 (configuration not stated) | . | . | . | . | .
Cn1nc(C(F)(F)F)c(/C=N/OC(=O)c2ccccc2)c1Cl | . | 57 | . | . | .
Cc1cc(N/N=C/c2c(O)ccc3ccccc23)nc(-c2ccccc2O)n1 | . | 96 | . | . | .
COc1ccc(N2CCN(S(=O)(=O)c3c(C)nc4sccn4c3=O)CC2)cc1 | 95 | . | . | . | .
OCCN1CCN(c2ncnc3sc4c(c23)CCCC4)CC1 | . | . | . | . | .
O=C(NC(=S)NNS(=O)(=O)c1ccccc1)c1cccnc1 | . | . | . | 31 | .
CC(CN1CCOCC1)OC(=O)c1ccccc1 (configuration not stated) | . | . | . | . | .
Cc1ccc(N(CC(=O)NCCc2ccccc2)S(=O)(=O)c2c(C)noc2C)cc1 | . | . | . | . | .
CC(C)(C)c1ccc(-n2nc(C#N)c(Cl)cc2=O)cc1 | . | . | . | . | 31.9
COc1ccc2nc3n(c(=O)c2c1)-c1ccc(Cl)cc1C(=O)NC3Cc1ccc(O)cc1 (configuration not stated) | / | . | / | / | .
O=C(N/N=C/C(Cl)=C/c1ccc([N+](=O)[O-])cc1)C(=O)Nc1ccc(C(=O)O)cc1 | . | . | . | . | .
COCc1cc(CN2CCCC(C(=O)Nc3ccc(-c4ccco4)cc3)C2)ccc1OC (configuration not stated) | . | . | . | . | 31.7
CC1(C)NC(=O)N(CC(=O)N2CCN(c3cccc(C(F)(F)F)c3)CC2)C1=O | . | . | / | / | .
Cc1ccc(NC(=O)c2ccccc2)cc1 | . | . | . | . | .
O=C(Nc1ccccc1F)c1c[nH]c(=O)[nH]c1=O | 66.0 | . | . | . | .
O=C1S/C(=C/c2ccc(N3CCOCC3)o2)C(=O)N1Cc1ccc(F)cc1 | . | 77.9 | . | . | .
CCCCNc1cc(NC(C)=O)cc2cc(OC)c(OC)cc12 | . | . | / | 28.1 | .
O=c1c(O[C@@H]2O[C@H](CO)[C@@H](O)[C@H](O)[C@H]2O)c(-c2ccc(O)c(O)c2)oc2cc(O)cc(O)c12 | . | / | . | 68 | /
SMILES | Platelet DG rel | Granule exo inh | Rce1 inhib | PfM18AAP inh | ABHD5-PLIN5 inh
Oc1ccc(Br)cc1/C=N/n1c(COc2ccccc2)n[nH]c1=S | . | . | . | . | .
O=C(O)CCCC[C@@H]1SC[C@@H]2NC(=O)N[C@@H]21 | . | . | + | / | .
COc1ccc(NS(=O)(=O)c2cn(C)cn2)cc1Cl | . | . | . | . | .
COCc1cc(C)nc2sc(C(=O)OC(C)C)c(N)c12 | . | . | . | . | .
Cc1c(C)c2ccc(OC(C)C(=O)NCCCN3CCOCC3)c(C)c2oc1=O (configuration not stated) | . | . | + | . | .
CCOc1ccc(S(=O)(=O)NCCC(=O)N2CCCN(C)CC2)cc1 | 51 | . | . | . | .
O=C(Nc1ccccc1N1CCOCC1)c1cc2ccccc2o1 | . | . | / | . | .
Cc1cc(C)nc(NC(=NCCc2c[nH]c3ccccc23)NC(=O)c2ccco2)n1 | . | 95 | . | . | .
O=Cc1cccc(Oc2ncccn2)c1 | . | . | . | . | .
